Test results: article PMC10726135, “HNF4α isoforms regulate the circadian balance between carbohydrate and lipid metabolism in the liver”
Whole data set: some 18,000 sequences, median “log2 normalized intensity” near 0.36, cut for the highest 2% near 7.3. Many of the other results were omitted from the sample, so the highest values are more common in it than they were.

These sequences were tested against T1, HNF4alpha8 (COS-7 nuclear extract) (Homo sapiens, UniProt P41235-5 1-452) (assay: protein-binding microarray; COS-7 nuclear extract on double-stranded Agilent 4x180k PBM; binding buffer, salt, pH and temperature not given in the material; high values mean tight binding). Conditions: chain copies: 2; label: 3' end of strand 1 on the slide; dsDNA, one strand shown.
T1 sequence: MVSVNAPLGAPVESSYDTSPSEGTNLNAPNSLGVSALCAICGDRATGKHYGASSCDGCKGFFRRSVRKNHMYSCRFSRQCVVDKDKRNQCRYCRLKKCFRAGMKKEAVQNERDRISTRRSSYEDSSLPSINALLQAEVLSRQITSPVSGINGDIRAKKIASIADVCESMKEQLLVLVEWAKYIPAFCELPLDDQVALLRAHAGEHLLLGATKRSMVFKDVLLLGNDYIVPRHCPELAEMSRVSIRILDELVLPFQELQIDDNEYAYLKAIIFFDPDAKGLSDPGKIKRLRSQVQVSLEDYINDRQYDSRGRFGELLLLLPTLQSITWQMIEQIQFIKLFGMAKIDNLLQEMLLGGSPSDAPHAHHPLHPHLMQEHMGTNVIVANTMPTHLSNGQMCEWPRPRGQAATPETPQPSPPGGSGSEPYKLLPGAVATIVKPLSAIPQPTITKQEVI
In short: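 Binding signal is the background-corrected, normalized gProcessedSignal calculated by Agilent software. It was measured by applying nuclear extracts of COS-7 cells transiently transfected with a human HNF4α isoform expression vector to a custom Agilent SurePrint G3 4x180k array of ~44,000 double-stranded ~60-nt test sequences in quadruplicate, then imaging bound HNF4α on an Agilent G2565CA scanner at 2-µm resolution.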

**Q.** For “TTCGGGGCACTGCTCCCTGCCCCTACCCCCGCCTAGGGAGATTAGAGTATCGGTCGA”, which binding signal is on record?
**A.** 5.02 log2 normalized intensity

**Q.** Which binding signal does the source give for “GCTTGGCAAACATTTCACTTTGCTCCCTCCGCCTAGGGAGATTAGAGTATCGGTCGA” here?
**A.** 2.18 log2 normalized intensity

**Q.** “AGGAGTGTCTTTCTCCTTGAACACAGTGTTGCCTAGGGAGATTAGAGTATCGGTCGA” was tested. Which binding signal did it give?
**A.** 1.24 log2 normalized intensity

**Q.** Which binding signal does the source give for “GCTATCTTATCTTTGACCTTACCAGCCCACGCCTAGGGAGATTAGAGTATCGGTCGA” here?
**A.** 2.94 log2 normalized intensity

**Q.** With “CTGGCAGCACCTGAAGAATTTGGACTTTGCGCCTAGGGAGATTAGAGTATCGGTCGA” as the sequence, how does the binding signal read?
**A.** 8.33 log2 normalized intensity

**Q.** With “TAAGACTAACCTTTGACCATCCACGGATGCGCCTAGGGAGATTAGAGTATCGGTCGA” as the sequence, how does the binding signal read?
**A.** 5.5 log2 normalized intensity

**Q.** For “TCACAAAGGGCTGAGGTTAAAGTCCACATTGCCTAGGGAGATTAGAGTATCGGTCGA”, which binding signal is on record?
**A.** 8.03 log2 normalized intensity

**Q.** Which binding signal does the source give for “TGTTTTTTGCCCTTTGTACCCACACACACCGCCTAGGGAGATTAGAGTATCGGTCGA” here?
**A.** 7.36 log2 normalized intensity

**Q.** With “TACCTGTGCAGATATTTAACCTTTGATCTGGCCTAGGGAGATTAGAGTATCGGTCGA” as the sequence, how does the binding signal read?
**A.** 8.15 log2 normalized intensity

**Q.** Which binding signal does the source give for “GATGTTTAGCTATCAGTGTTGACCTCTGGAGCCTAGGGAGATTAGAGTATCGGTCGA” here?
**A.** 6.06 log2 normalized intensity

**Q.** For “GGTGTAAGCTCTGGAGTCCAAAGGTCAGCAGCCTAGGGAGATTAGAGTATCGGTCGA”, which binding signal is on record?
**A.** 8.69 log2 normalized intensity

**Q.** How did the binding signal turn out when “CATCTGGGCAAGGTGTCAACCTTCATTCTCGCCTAGGGAGATTAGAGTATCGGTCGA” was run?
**A.** 0.575 log2 normalized intensity

**Q.** For “TTCCTGCATTAACATCAACATGGACTTTGAGCCTAGGGAGATTAGAGTATCGGTCGA”, which binding signal is on record?
**A.** 9.28 log2 normalized intensity

**Q.** For “AGGCCCTCGGCATCATGCCCTTTGGCCCCCGCCTAGGGAGATTAGAGTATCGGTCGA”, which binding signal is on record?
**A.** 7.71 log2 normalized intensity

**Q.** With “CTTTGGACTTTTGAACTAAGGCTGGAATGAGCCTAGGGAGATTAGAGTATCGGTCGA” as the sequence, how does the binding signal read?
**A.** 3.69 log2 normalized intensity

**Q.** For “CACAGCTGGACTTTGGCTGCAAAATTTGAAGCCTAGGGAGATTAGAGTATCGGTCGA”, which binding signal is on record?
**A.** 3.88 log2 normalized intensity

**Q.** “TGCCAAGGAGCCTCTGCAACCTTTGCTCTCGCCTAGGGAGATTAGAGTATCGGTCGA” was tested. Which binding signal did it give?
**A.** 6.62 log2 normalized intensity

**Q.** With “TAACTCCTTTGTGTGAATCGACCTTTAGCAGCCTAGGGAGATTAGAGTATCGGTCGA” as the sequence, how does the binding signal read?
**A.** 6.42 log2 normalized intensity

**Q.** How did the binding signal turn out when “AGAGGAAGATCTTTTTGATGACTTTGTAGGGCCTAGGGAGATTAGAGTATCGGTCGA” was run?
**A.** 0.915 log2 normalized intensity

**Q.** How did the binding signal turn out when “CCCCTTCTTAACATCAGAAGTTGGACTTTGGCCTAGGGAGATTAGAGTATCGGTCGA” was run?
**A.** 8.31 log2 normalized intensity

**Q.** For “GGTGAACTTTGAGACTATCCTTGGACCGCAGCCTAGGGAGATTAGAGTATCGGTCGA”, which binding signal is on record?
**A.** 3.32 log2 normalized intensity

**Q.** For “CTGGTTGGAATTCCAGTGTTCACATCTGATGCCTAGGGAGATTAGAGTATCGGTCGA”, which binding signal is on record?
**A.** 1.09 log2 normalized intensity

**Q.** “TCTTCAGGCTGGGGCCCCATCGACCTTTGCGCCTAGGGAGATTAGAGTATCGGTCGA” was tested. Which binding signal did it give?
**A.** 7.4 log2 normalized intensity

**Q.** Which binding signal does the source give for “CCGTTAGCCAATATTTGCAAGGCTGTTGGCGCCTAGGGAGATTAGAGTATCGGTCGA” here?
**A.** -0.823 log2 normalized intensity

**Q.** “GAGAGTTCCCTTGGAATGCCAGATGACCTTGCCTAGGGAGATTAGAGTATCGGTCGA” was tested. Which binding signal did it give?
**A.** 4.6 log2 normalized intensity

**Q.** For “TTTGTTGCCTCTTTTCTGCTTTTGGAATTTGCCTAGGGAGATTAGAGTATCGGTCGA”, which binding signal is on record?
**A.** 3.37 log2 normalized intensity

**Q.** How did the binding signal turn out when “TGCTCACGTTTTCCTGCTGACCCTCTCCCCGCCTAGGGAGATTAGAGTATCGGTCGA” was run?
**A.** 4.22 log2 normalized intensity

**Q.** Which binding signal does the source give for “TCATGGCTCACTGCACCTTGACCTCCTGGGGCCTAGGGAGATTAGAGTATCGGTCGA” here?
**A.** 5.78 log2 normalized intensity

**Q.** With “ACTGATCTCTGGCTTGATCCCTGAACTTTGGCCTAGGGAGATTAGAGTATCGGTCGA” as the sequence, how does the binding signal read?
**A.** 4.37 log2 normalized intensity

**Q.** For “CCCTTGGAATGTGACCTTAGACCCCTGAATGCCTAGGGAGATTAGAGTATCGGTCGA”, which binding signal is on record?
**A.** 6.49 log2 normalized intensity

**Q.** “CCCTGCAATTTGATTTGTATGATCTTGGGTGCCTAGGGAGATTAGAGTATCGGTCGA” was tested. Which binding signal did it give?
**A.** 1.73 log2 normalized intensity

**Q.** How did the binding signal turn out when “TTCTTTTTGAAGCAAAGCCTTTGAGCAGATGCCTAGGGAGATTAGAGTATCGGTCGA” was run?
**A.** 0.807 log2 normalized intensity

**Q.** How did the binding signal turn out when “TCTGATGCCATGATAAGCAGTGTGGACTTTGCCTAGGGAGATTAGAGTATCGGTCGA” was run?
**A.** 7.54 log2 normalized intensity

**Q.** How did the binding signal turn out when “AATGATGATGACTTTTGACCCCAGGGGAAAGCCTAGGGAGATTAGAGTATCGGTCGA” was run?
**A.** 6.38 log2 normalized intensity

**Q.** “TTTTTTTTCTTAATTGCCCTTTGCCCTTTGGCCTAGGGAGATTAGAGTATCGGTCGA” was tested. Which binding signal did it give?
**A.** 9.03 log2 normalized intensity

**Q.** How did the binding signal turn out when “GGAGGTGACCTTTGGTTGTCCTTACTGCTAGCCTAGGGAGATTAGAGTATCGGTCGA” was run?
**A.** 4.22 log2 normalized intensity

**Q.** “GAGGAGACCTTTGGATATCATATCATCTTCGCCTAGGGAGATTAGAGTATCGGTCGA” was tested. Which binding signal did it give?
**A.** 2.39 log2 normalized intensity

**Q.** Which binding signal does the source give for “CAGGAGTCGGGAGGTAGGGGTGGCGGGTTGGCCTAGGGAGATTAGAGTATCGGTCGA” here?
**A.** 0.403 log2 normalized intensity

**Q.** “GTCCATCACCTGGCTCTGAAAAACAAAATGGCCTAGGGAGATTAGAGTATCGGTCGA” was tested. Which binding signal did it give?
**A.** -0.567 log2 normalized intensity

**Q.** “AGGCAAAGGTGTCAGGACCTTTCTTTATGGGCCTAGGGAGATTAGAGTATCGGTCGA” was tested. Which binding signal did it give?
**A.** 0.451 log2 normalized intensity

**Q.** With “CTTGTCTTATCAGCAGGGTCTTTTTGACCTGCCTAGGGAGATTAGAGTATCGGTCGA” as the sequence, how does the binding signal read?
**A.** 4.79 log2 normalized intensity

**Q.** Which binding signal does the source give for “TGGAATCCAAAGTATTTTCTGTCTAGGTGCGCCTAGGGAGATTAGAGTATCGGTCGA” here?
**A.** 0.637 log2 normalized intensity
